Screening results from PubChem BioAssay.
Pf Dd2 inh: inhibitors of Plasmodium falciparum Dd2 growth | Potency, µM (top dose mostly 28.9 µM), for inactives: top-dose activity, negative = inhibition, hits mostly inhibitors | P. falciparum Dd2 growth, SYBR Green, 72 h | AID 1347417 | 120,000 compounds, 4.3% hits; active = well fitted inhibition curve with a large enough effect;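 note: plate controls were DMSO vehicle for no effect and reference drug for full effect; nearly all actives have a fitted effect of over 65% in size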
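Readout: SYBR Green fluorescence, 485 nm excitation, 535 nm emission, after ~16 h lysis at 37C. Before that, Dd2-infected red cells (2.5% hematocrit) grew 72 h with compound, 29 uM top final concentration.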
* = called active by the depositor; i = inactive; [ ] = dose if it differs, or a comment. Only a selection was taken, and hits are over-represented in it overall. Potency is the fitted concentration of half-maximal effect.

SMILES	Pf Dd2 inh
Cc1nn(-c2ccc(C(C)C)cc2)c(C)c1[C@@H]1C=C[C@@H](NC(=S)NC2CCCCC2)C1	-9%
O=C1NC2(CCN(C(=O)c3ccc(F)cc3)CC2)COc2ccccc21	-12%
CCC1=C(C(=O)OC)C(c2ccc(C)cc2C)N2C(CC(=O)NCC3CCCO3)=CSC2=N1 (stereo not given)	-20%
Cc1ccc(OCc2ccc(-c3nc(C#N)c(N4CCN(c5cccc(Cl)c5)CC4)o3)o2)cc1	-8%
COc1ccc(-c2cc(C(F)(F)F)nc(SCC(=O)NCCc3ccccc3)n2)cc1	-15%
Cn1cc(C(=O)N2CC(Oc3ccc(-c4nc(-c5ccccc5)no4)cc3)C2)cn1	25%[5.79 µM]
COCC(=O)N1CCC(c2nn(-c3ccccc3)c(=O)[nH]2)CC1	-8%[44.1 µM]
O=c1cc(-c2ccncc2)oc2c(-c3ccccc3O)nccc12	1.8µM*
O=C(C1CCCC1)N1CCC(N2C(=O)C(OCC3CC3)C23CCCCC3)CC1 (stereo not given)	i
Fc1ccccc1-c1cc2c(cn1)CN(Cc1ccncc1)CCN2	i
CCCCNC(=O)c1c(C)oc2ncn(CC(C)C)c(=O)c12	i
CCCCN(C)CCNC(=O)Cn1ncc2c([nH]c3ccccc32)c1=O	-4%
COc1ccc(CN2Cc3[nH]nc(-c4ccccc4OC)c3CC2=O)cc1	-29%[44.1 µM]
CNC(=O)[C@@H]1C[C@@H](n2cc(CNC(=O)Cc3ccccc3)nn2)CN1	1%
CC(C)(C)c1ccc(C(=O)N2CCCC(c3nc4c(nnn4Cc4cccc(F)c4)c(=O)[nH]3)C2)cc1 (stereo not given)	1.6µM*
COC(=O)CNC(=O)N1CCC(N2C(=O)C(OCC3CC3)C23CCCCC3)CC1 (stereo not given)	-17%
C[C@]1(CO)C2CC[C@@H](O)[C@@H](CC(=O)N3CCCC3)[C@]2(C)CC[C@H]1OC(=O)Nc1cccc(F)c1 (stereo not given in full)	-6%
O=C(N[C@@H]1CN(C(=O)Nc2ccccc2)CCC[C@H]1O)c1ccc(OCc2ccccc2)cc1	-16%
O=C(NCc1ccccc1)N1Cc2[nH]cnc2C[C@H]1c1nc(-c2ccc3c(c2)OCO3)no1	-19%
O=C(NCc1cccnc1)c1nc(-c2cccc(C(F)(F)F)c2)c2ccccn12	7.9µM*
COc1cc(Nc2nc(-c3ccccc3F)no2)cc(OC)c1OC	13µM*
Cn1cc(C(=O)N2CCN(c3ccccc3)CC2)c(=O)c2cc(S(=O)(=O)N3CCCC3)ccc21	1.6µM*
CC(C)c1nc2c(NC(=O)Nc3cccc(Cl)c3)cccn2n1	-18%
CC1(C)[C@H](Cc2cc(CN3CCN(c4ccccc4)CC3)on2)C[C@@H]1NCC1CC1	i
COc1ccc(OC)c(CN2CCN(Cc3ccccc3F)C(CCO)C2)c1 (stereo not given)	i
SMILES	Pf Dd2 inh
CC(C)c1cc(C(=O)N2CC[C@@](O)(C3CCOCC3)[C@H](C)C2)cs1	-13%
NCC(=O)N1Cc2ccccc2CC2(CCN(CC3CCOCC3)C2)C1 (stereo not given)	8.9µM*
Cc1ccccc1Nc1nn2c(=O)c3ccc(C(=O)N4CCCC(C)C4)cc3nc2s1 (stereo not given)	i
Cc1ccc(C(=O)c2oc3ccccc3c2NC(=O)COc2ccc(Cl)c(C)c2)cc1	36%
COc1ccc(CNC(=O)c2cnn(-c3ccc(OC)cc3)c2C2CCN(C(=O)OC(C)(C)C)CC2)cc1	-23%
Cc1ncc(S(C)(=O)=O)c(N2CC(N3CCCCC3C)C2)n1 (stereo not given)	-7%
CC(C)C1CN(S(=O)(=O)C2CC2)CCC(=O)N1Cc1ccc(F)cc1 (stereo not given)	2%
CCOc1ccc(Nc2c3c(nc4nncn24)CCC3)cc1	-7%
Cc1cc(Oc2c(C(F)(F)F)oc3c(CN4CCC(C)CC4)c(O)ccc3c2=O)cc(C)c1Cl	0.45µM*
Cc1[nH]nc2c1C(c1ccccc1F)C(C#N)=C(N)O2 (stereo not given)	6%
Cc1ccccc1CNC(=O)C1(c2ccc(NS(C)(=O)=O)cc2)CCCCC1	i
CCC(=O)N1CCC(c2ncc(C)n2Cc2ccccc2)C1 (stereo not given)	i
CCN(CC)c1cc(CCC(=O)NCCN2CCCCCC2)ccn1	3.5µM*
CC(=O)NC1(C)CCCN(Cc2cccc(-c3ccccc3)c2)C1 (stereo not given)	8.9µM*
O=C(c1ccc2c(c1)OCCO2)N1CCc2[nH]nc(-c3ccccc3F)c2C1	i
CCS(=O)(=O)Nc1ccc(C(=O)N2Cc3nnc(C)n3C(C)C2)cc1 (stereo not given)	-2%
CC(C(=O)N1CCC(c2n[nH]c(=O)n2-c2ccccc2)CC1)c1ccccc1 (stereo not given)	-2%
COc1ncccc1-c1cc(C(=O)NCCN2CCOCC2)c2c(c1)ncn2C	23%[44.1 µM]
COc1ccc(-c2noc(-c3cccn3CC(=O)Nc3cc(F)ccc3Cl)n2)cc1F	-10%
Cc1ccc(C)c(Nc2nn3c(=O)c4ccc(C(=O)NCCC5=CCCCC5)cc4nc3s2)c1	10µM*
